Compounds with a hit are over-represented: about 6.7% of the library has one in this group of screens.
C diff growth: inhibitors of Clostridium difficile growth. Clostridium difficile clinical isolate growth, OD600, 24 h; stronger effect = lower value. growth activity, negative = inhibition, % at 16 µg/mL (by protocol). 0.25% of 86,000 active. AID 1259249;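 active = mean growth activity at or below -80% and every replicate also at or below -80%; inconclusive = mean at or below -80% but some replicate above -80%; inactive = mean growth activity above -80%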;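 also: 0% = DMSO wells and -100% = levofloxacin 16 µg/mL wells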
Pf Dd2 growth: P. falciparum Dd2 growth inhibition; AID 1159554; 2.3% of 94,000 active; SYBR Green, 72 h; stronger effect = lower value; activity change, % at 10 µM; in the data active = activity change below about -80%; inconclusive = no clear call, values can overlap the other calls
Tcruzi prolif: inhibitors of T. cruzi proliferation. T. cruzi beta-gal in NIH3T3, GalScreen luminescence, 90 h. inhibition, % at 8.34 µM. 5.9% of 77,000 active;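 active = mean inhibition above about 93%, with at least 55% of replicates each passing it, limit read from the data, passing the limit was not always enough; inconclusive = only one of those two conditions holds; inactive = neither condition holds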
Active calls of the source: *; u = inconclusive; x = no result given; ! = repeats disagree.

SMILES	C diff growth	Pf Dd2 growth	Tcruzi prolif
C[C@H](CO)N1C[C@H](C)[C@H](CN(C)C(=O)C2CCCCC2)Oc2cc(C#CCN(C)C)ccc2S1(=O)=O	2	-20	x
Cc1ccc(S(=O)(=O)N(C)C[C@@H]2OCCCC[C@@H](C)Oc3ccc(NS(=O)(=O)c4ccc(Cl)cc4)cc3C(=O)N([C@H](C)CO)C[C@H]2C)cc1	3	-54	77
CCCC#Cc1ccc2c(c1)O[C@@H](CN(C)CC1CC1)[C@@H](C)CN([C@@H](C)CO)S2(=O)=O	x	-62	31
CS(=O)(=O)N1[C@H](CO)[C@@H](c2ccc(C#CC3CCCCC3)cc2)[C@@H]1C#N	-3	-44	93
N#C[C@H]1[C@H](c2ccc(-c3ccc(F)cc3)cc2)[C@H](CO)N1C(=O)Cc1ccccc1	16	-16	88
COc1ccc(C#Cc2cccc(-c3nc(C(=O)N[C@@H]4CCN(Cc5ccccc5)C4)cc4c3[C@@H](CCO)N(S(=O)C(C)(C)C)C4)c2)cc1OC (stereo not given in full)	-2	-88*	x
O=C(NCC1CC1)[C@@H]1[C@@H](CO)[C@@H]2Cn3c(ccc(-c4cccnc4)c3=O)[C@@H]2N1Cc1cocn1	-1	-3	20
COc1cccc(NC(=O)N2[C@@H]3CNC[C@H]2C3c2ccc(/C=C/c3ccccc3)cc2)c1 (stereo not given in full)	-98*!	-20	x
N#C[C@@H]1[C@H](c2ccc(C3=CCCCC3)cc2)[C@@H](CO)N1C(=O)NC1CCCCC1	4	37	92
COc1ccc(S(=O)(=O)N[C@@H]2CC[C@H](CCn3cc(-c4ccccc4F)nn3)O[C@@H]2CO)cc1	-1	-92*	12
CCCN(C)C[C@@H]1OCCCC[C@@H](C)Oc2ccc(NS(=O)(=O)c3ccc(C)cc3)cc2C(=O)N([C@H](C)CO)C[C@H]1C	6	-89*	54
COc1cccc(C#Cc2cnc3c(c2)C(=O)N([C@@H](C)CO)C[C@@H](C)[C@H](CN(C)C(=O)C2CCC2)O3)c1	-1	-65	51
COc1ccc(S(=O)(=O)N(C)C[C@H]2OCCCC[C@@H](C)Oc3ccc(NS(=O)(=O)c4ccc(Cl)cc4)cc3C(=O)N([C@H](C)CO)C[C@H]2C)cc1	-2	-90*	x
COCCNC(=O)C[C@@H]1CC[C@@H]2[C@H](COC[C@@H](O)CN2Cc2cccc(-c3ccncc3)c2)O1	16	-1	55
COc1ccc(-c2cnc3c(c2)C(=O)N([C@H](C)CO)C[C@H](C)[C@H](CN(C)C(=O)Cc2ccncc2)O3)cc1	6	-33	50
COc1ccc(S(=O)(=O)Nc2cccc3c2O[C@H](CN(C)Cc2ccc(C(=O)Nc4ccccc4N)cc2)[C@@H](C)CN([C@H](C)CO)C3=O)cc1	-3	-31	84
O=C(C[C@H]1CC[C@H]2[C@@H](COC[C@H](O)CN2C(=O)Nc2ccc(Cl)c(Cl)c2)O1)NCc1ccc(F)cc1	-94*	-34	57
C[C@@H]1CCCCO[C@@H](CN(C)C(=O)Nc2cccc3ccccc23)[C@H](C)CN([C@H](C)CO)C(=O)c2cc(NC(=O)Nc3ccc4c(c3)OCO4)ccc2O1	9	-90*	86
C[C@@H]1CN([C@H](C)CO)C(=O)c2cc(C#CCc3ccccc3)cnc2O[C@@H]1CN(C)Cc1cccc(F)c1	x	-33	-5
C[C@H]1CCCCO[C@H](CN(C)C(=O)CCCN(C)C)[C@@H](C)CN([C@@H](C)CO)C(=O)c2cc(NC(=O)CCC(F)(F)F)ccc2O1	3	3	23
COc1ccc(CN(C)C[C@@H]2OCCCC[C@@H](C)Oc3ccc(NC(=O)Nc4cccc5ccccc45)cc3C(=O)N([C@H](C)CO)C[C@@H]2C)cc1	-12	22	113
COc1ccc(C#Cc2ccc([C@@H]3[C@@H](CO)N4CCCCN(S(=O)(=O)c5ccccc5)C[C@H]34)cc2)cc1	11	-49	67
C[C@@H]1CN([C@H](C)CO)C(=O)c2cc(NC(=O)Nc3ccc(F)cc3)ccc2O[C@@H]1CN(C)Cc1ccncc1	-1	3	32
C[C@@H]1CN([C@H](C)CO)S(=O)(=O)c2ccc(C#Cc3cccc(F)c3)cc2O[C@@H]1CN(C)C	5	-62	-81
CN(C)CC(=O)Nc1ccc2c(c1)[C@@H]1C[C@@H](CC(=O)NCc3cc(F)ccc3F)O[C@H](CO)[C@@H]1O2	x	3	4
SMILES	C diff growth	Pf Dd2 growth	Tcruzi prolif
CC(C)NC(=O)Nc1ccc2c(c1)C(=O)N([C@H](C)CO)C[C@@H](C)[C@H](CN(C)Cc1ccccc1)OCCCC[C@H](C)O2	2	-77	29
COc1ccc2c3c(n(C)c2c1)[C@H](CO)N(C(=O)C1CCCC1)CC31CN(C(=O)CC2CC2)C1	3	-85*	x
C[C@H](CO)N1C[C@H](C)[C@@H](CN(C)Cc2ccccc2)OCCCC[C@H](C)Oc2ccc(NS(=O)(=O)c3ccccc3)cc2C1=O	x	24	21
Cc1ccc(-c2ccc([C@@H]3[C@H](CO)N4CCCCN(C(=O)Nc5cccc(F)c5)C[C@@H]34)cc2)cc1	-98*	-42	81
Cc1noc(C)c1S(=O)(=O)N(C)C[C@H]1OCCCC[C@@H](C)Oc2ccc(NC(=O)Nc3ccc(F)cc3)cc2C(=O)N([C@@H](C)CO)C[C@@H]1C	-10	-83*	94
C[C@H](O)C#Cc1ccc([C@H]2[C@@H](CO)N3CCCCN(C(=O)c4cccc(F)c4)C[C@H]23)cc1	5	-18	56
C[C@@H]1CN([C@@H](C)CO)C(=O)c2cccc(NS(=O)(=O)c3cn(C)cn3)c2O[C@@H]1CN(C)S(=O)(=O)c1cccs1	-1	17	-5
COc1ccccc1S(=O)(=O)N[C@H]1CC[C@@H](CCn2cc(C3CCCC3)nn2)O[C@@H]1CO	14	-93*	x
C[C@@H]1CN([C@@H](C)CO)C(=O)c2cc(NC(=O)Cc3cn(C)c4ccccc34)ccc2O[C@H]1CN(C)C(=O)Nc1cccc2ccccc12	x	-56	1
COc1ccc(S(=O)(=O)Nc2ccc3c(c2)[C@H]2C[C@H](CC(=O)N(C)C)O[C@@H](CO)[C@H]2O3)cc1	-6	26	-8
CCC(=O)N1[C@H](CO)[C@H](c2ccc(C3=CCCCC3)cc2)[C@H]1CNCC1CCC1	10	-85*	x
COc1ccccc1-c1cnc2c(c1)C(=O)N([C@@H](C)CO)C[C@@H](C)[C@@H](CN(C)Cc1ccc(F)cc1)O2	4	-12	x
C[C@@H]1CN([C@@H](C)CO)C(=O)c2cccc(NC(=O)Nc3ccc4c(c3)OCO4)c2O[C@@H]1CN(C)C(=O)Nc1ccc2c(c1)OCO2	-4	-90*	-3
CO[C@H](CN(C)S(=O)(=O)c1cccc(Cl)c1)[C@@H](C)CN([C@@H](C)CO)S(=O)(=O)c1ccc(Cl)cc1	x	-14	91
C[C@H](CO)N1C[C@H](C)[C@H](CN(C)C(=O)Nc2ccc(-c3ccccc3)cc2)OCc2ccccc2-c2c(n(C)c3ccccc23)C1=O	3	-89*	x
CN(C)CC(=O)Nc1ccc2c(c1)[C@H]1C[C@@H](CC(=O)NCc3ccc(-c4ccccc4)cc3)O[C@@H](CO)[C@H]1O2	4	-52	60
COc1ccc2c3c([nH]c2c1)[C@H](CO)NCC31CCN(C(=O)c2ccccc2)CC1	1	-84*	x
Cc1ccc(S(=O)(=O)Nc2ccc3c(c2)CC(=O)N([C@@H](C)CO)C[C@H](C)[C@H](CN(C)C(=O)Nc2c(C)noc2C)O3)cc1	0	5	-16
